Assay outcomes: PubChem, several laboratories
hcDAF12 agonist: activates DAF-12 receptor from parasite H. contortus. HEK293 hcDAF-12 lit1-tk-luc reporter, luminescence; 0% DMSO, 100% Δ7-dafachronic acid. activation, % at 6.8 µM. 1.4% of 370,000 active. AID 652067;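 active = activation above the mean of all tested compounds plus 3 SD, cut at about 5.5% in these data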
Wnt act: activators of Wnt/beta-catenin signaling. Wnt/beta-catenin reporter cell assay, activator, plate reader. activation, % at 9.35 µM. 1.2% of 300,000 active. AID 743398; in the data active = activation above about 30%, passing the limit was not always enough; inconclusive = no clear call, values can overlap the other calls
DAX1 inh: inhibitors of DAX1 repression of SF-1 activated StAR promoter; HEK293T StAR-luciferase reporter, SF-1/DAX-1 repression relief; inhibition, % at 6.8 µM; 1.1% of 370,000 active; AID 652010;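 active = inhibition above the mean over all tested compounds plus 3 SD, cut at about 3.6% in these data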;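 note: higher inhibition means more luminescence from relief of DAX-1 repression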
hgDAF-12 ag: agonists of H. glycines DAF-12 nuclear receptor; HEK293 GAL4-hgDAF12 UAS-luciferase reporter, agonist luminescence; normalized to butyrate control; activation, % at 6.8 µM; 1.8% of 370,000 active; AID 687014;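 active = activation above a cutoff set at the mean of all screened compounds plus 3 SD, cut at about 10% in these data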
ssDAF-12 act: activates DAF-12 receptor from parasite S. stercoralis | activation, % at 6.8 µM | HEK293 ssDAF-12/GRIP1 lit1-tk-luc reporter, luminescence; % of 3 µM dafachronic acid response | 1% of 370,000 active | AID 652126;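 active = activation above the mean over all tested compounds plus 3 SD, cut at about 0.9% in these data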
esBAF inh: inhibitors of esBAF chromatin remodeling in mouse ES cells; reporter increase, % at 12.5 µM; AID 602393; 2% of 350,000 active; Bmi1-luciferase knock-in reporter, 24 h; 100% = twice the neutral-well signal; in the data active = activation above about 40%; inconclusive = no clear call, values can overlap the other calls;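 note: a rise in the Bmi1 reporter signal indicates esBAF inhibition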
DAX1 conf: NR0B1 (human) inhibition, confirmation. shares compounds with DAX1 inh. HEK293T StAR-promoter luciferase reporter, SF-1/DAX-1 repression. inhibition, % at 6.8 µM. 87% of 2,400 active;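 active = inhibition above the average of every tested compound plus 3 SD, cut at about 3.8% in these data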;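 note: active compounds raise luminescence by relieving repression of the StAR reporter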
SF1 mutant ctr: counter-screen for DAX1 inhibitors: nonselective inhibitors with SF-1 AF2 mutant; inhibition, % at 6.8 µM; 78% of 2,400 active; shares compounds with DAX1 inh; HEK293 StAR-luciferase, luminescence;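 active = inhibition above the mean of all tested compounds plus 3 SD, cut at about 3% in these data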
LXR ag: activates human LXR-beta, counter-screen for hcDAF-12 agonists | HEK293 Gal4-LXR tk-luc reporter, luminescence, 24 h; normalized: DMSO 0%, positive control 100% | activation, % at 6.8 µM | shares compounds with hcDAF12 agonist | 3,400 tested, under 10 active;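 active = mean percent activation of the reporter above a cutoff set as the average over tested compounds plus their standard deviation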
Target sequence (P55055 whole entry, looked up, the tested form may be a part): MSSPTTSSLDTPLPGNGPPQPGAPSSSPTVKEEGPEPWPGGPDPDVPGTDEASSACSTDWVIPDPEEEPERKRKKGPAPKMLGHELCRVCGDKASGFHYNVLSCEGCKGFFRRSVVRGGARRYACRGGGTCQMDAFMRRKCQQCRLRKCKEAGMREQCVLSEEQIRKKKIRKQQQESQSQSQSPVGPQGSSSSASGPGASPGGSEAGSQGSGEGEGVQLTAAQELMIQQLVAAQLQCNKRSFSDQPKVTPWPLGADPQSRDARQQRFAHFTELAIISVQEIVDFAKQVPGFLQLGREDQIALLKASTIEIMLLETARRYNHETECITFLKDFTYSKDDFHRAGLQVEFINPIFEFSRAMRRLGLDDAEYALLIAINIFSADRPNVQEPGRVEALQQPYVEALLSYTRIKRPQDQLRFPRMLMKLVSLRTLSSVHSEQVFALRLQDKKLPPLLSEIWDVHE
hcDAF12 ag: confirmation of H. contortus DAF-12 agonists; 61% of 3,400 active; shares compounds with hcDAF12 agonist; HEK293 hcDAF-12 lit1-tk-luc reporter, luminescence; % of Δ7-dafachronic acid response; activation, % at 6.8 µM;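 active = mean activation across triplicate tests above the threshold derived from the earlier primary screen, cut at about 5.5% in these data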
hgDAF12 ag: confirmation of H. glycines DAF-12 agonists; shares compounds with hgDAF-12 ag; HEK293 GAL4-hgDAF12 luciferase reporter, agonist mode; percent of butyrate response; activation, % at 6.8 µM; 80% of 3,300 active; AID 743050;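 active = mean activation over triplicate wells above the hit cutoff derived from the earlier primary screen, cut at about 11% in these data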
LXRb DAF12 ctr: activates human LXR-beta, counter-screen for DAF-12 agonists; 3,300 tested, under 10 active; activation, % at 6.8 µM; shares compounds with hgDAF-12 ag; AID 743051; HEK293 Gal4-LXR luciferase reporter, 24 h;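 active = mean activation of the triplicate above a set limit carried over from the primary screen, none filed active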
A number is an active result; n = inactive; u = inconclusive; x = not tested or not shown. A selection: hits, their analogues and other compounds. The true share with any hit is near 4.2%.

SMILES | hcDAF12 agonist | Wnt act | DAX1 inh | hgDAF-12 ag | ssDAF-12 act | esBAF inh | DAX1 conf | SF1 mutant ctr | hgDAF12 ag | LXRb DAF12 ctr | others
c1ccc(-c2noc(-c3ccc4c(c3)OCO4)n2)cc1 | 6.3 | n | 5.0 | 22 | 1.2 | x | 18 | 7.7 | 19 | n
CCOc1ccc(NC(=O)c2csc3c2CCCC3)cc1 | 5.6 | 46 | 7.1 | 18 | n | 78 | 12 | 7.7 | 16 | n
COc1ccc(NC(=O)Nc2ccc3c(c2)C(=O)N([C@@H](C)CO)C[C@@H](C)[C@H](CN(C)Cc2ccc(C(=O)O)cc2)O3)cc1 | x | x | x | x | x | n | x | x | x | x
Cc1cc(C)nc(NC(=S)Nc2cccc(F)c2)c1 | n | n | n | n | n | n | x | x | x | x
O=C(NN=Cc1ccc2c(c1)CCN2)c1cccs1 | 9.8 | n | 6.7 | 22 | 1.5 | x | 17 | 7.0 | 26 | n | LXR ag=n;hcDAF12 ag=5.6
COc1ccc(S(=O)(=O)Nc2ccc3c(c2)C(=O)N([C@@H](C)CO)C[C@H](C)[C@H](CN(C)C(=O)Nc2ccc(C(F)(F)F)cc2)OCCCC[C@@H](C)O3)cc1 | x | x | x | x | x | n | x | x | x | x
C[C@@H]1CN([C@@H](C)CO)C(=O)c2cccc(NS(=O)(=O)c3cccs3)c2O[C@@H]1CN(C)C(=O)NC1CCCCC1 | x | x | x | x | x | n | x | x | x | x
CCc1ccc(-c2ccc(SCC(=O)Nc3nnc(C)s3)nn2)cc1 | 7.6 | n | 6.0 | 20.6 | n | x | 10.1 | 7.8 | 16.1 | n | LXR ag=n;hcDAF12 ag=6.0
CCCC(=O)Nc1ccc(NC(=O)c2ccccc2F)cn1 | n | n | n | n | n | n | x | x | x | x
O=C(O)c1ccc(/C=N/Nc2ccc(F)cc2F)cc1 | 9.8 | n | 12 | 21 | 2.5 | n | 20 | 5.5 | 21 | n
C[C@@H]1CN([C@H](C)CO)C(=O)c2cc(Br)cnc2O[C@@H]1CN(C)CC1CC1 | x | x | x | x | x | n | x | x | x | x
Cc1occc1C(=O)N/N=C/c1cccs1 | n | n | n | n | n | n | x | x | x | x
O=C(C[C@@H]1C=C[C@@H](NC(=O)Nc2cc(F)ccc2F)[C@H](CO)O1)NCc1ccccn1 | x | x | x | x | x | n | x | x | x | x
Cn1c(C(=O)O)cc2c(=O)n3ccccc3nc21 | n | n | n | n | n | x | x | x | x | x
COCCCNc1ccn2nc(-c3ccc(Cl)cc3)cc2n1 | 8.0 | n | 7.3 | 14 | n | n | 10 | 7.3 | 21 | n | LXR ag=n;hcDAF12 ag=6.5
C(=N\Nc1ccccn1)/c1ccc2c(c1)OCCO2 | 6.0 | n | 5.6 | 27 | n | n | 15 | 9.4 | 22 | n
CC(=O)Nc1ccccc1OCc1nnc(-c2cccs2)o1 | n | x | n | n | n | n | x | x | x | x
NC(=O)CSc1ncnc2c1oc1ccccc12 | n | n | n | n | n | n | x | x | x | x
O=C(C[C@@H]1C[C@H]2c3cc(NC(=O)C4CCC4)ccc3O[C@H]2[C@@H](CO)O1)NCc1cc(F)ccc1F | x | x | x | x | x | n | x | x | x | x
CO[C@@H]1CN(C)C(=O)c2cc(NS(=O)(=O)c3ccc(Cl)cc3)ccc2OC[C@@H](C)N(C(=O)NC(C)C)C[C@@H]1C | x | x | x | x | x | n | x | x | x | x
O=C(Nc1nc(-c2ccc3c(c2)OCCO3)cs1)c1ccco1 | 10.0 | u | 12.4 | 14.2 | n | n | 11.3 | 7.0 | 16.6 | n | LXR ag=n;hcDAF12 ag=n
COc1cccc(-c2cc(C(=O)NC3CCCC3)no2)c1 | n | x | 5.0 | 19.9 | n | x | 9.9 | 5.3 | 16.4 | n
CS(=O)(=O)c1ccc(C(=O)NC2CCOC2=O)cc1 (configuration not stated) | n | n | n | n | n | n | x | x | x | x
CN1CCCCN2[C@@H](CO)[C@H](c3ccc(Br)cc3)[C@@H]2C1 | x | x | x | x | x | n | x | x | x | x
C=CCNc1nc(-c2ccc3c(c2)OCCO3)cs1 | 6.7 | 41.7 | 14.2 | 20.4 | 1.1 | n | 16.1 | 7.4 | 17.6 | n | LXR ag=n;hcDAF12 ag=7.5
SMILES | hcDAF12 agonist | Wnt act | DAX1 inh | hgDAF-12 ag | ssDAF-12 act | esBAF inh | DAX1 conf | SF1 mutant ctr | hgDAF12 ag | LXRb DAF12 ctr | others
Cc1ccc2nc(-c3cccc(Br)c3)c(Cc3ccsc3)n2c1 | n | n | 4.5 | 15 | n | x | n | n | n | n
O=C(NNc1nc2c(F)cccc2s1)C1=COCCO1 | n | n | n | n | n | n | x | x | x | x
Clc1ccc(-n2ncc3c(NCC4CCCO4)ncnc32)cc1 (configuration not stated) | n | n | 7.1 | 14 | n | n | 4.6 | n | 17 | n
COc1ccc(NC(=O)Nc2ccc3c(c2)CC(=O)N([C@H](C)CO)C[C@H](C)[C@@H](CN(C)Cc2ccncc2)O3)cc1 | x | x | x | x | x | n | x | x | x | x
O=C(c1cccc(F)c1)N1C[C@@H]2[C@H](c3ccccc31)[C@H](CO)N2C(=O)c1ccc(F)cc1 | x | x | x | x | x | n | x | x | x | x
O=C(O)c1cc(N/N=C/c2ccc3c(c2)OCCO3)ccc1Cl | n | n | 4.6 | 17 | n | x | 13 | 6.0 | 23 | n
c1ccc2nc(-c3ccncc3)ccc2c1 | n | x | n | n | n | n | x | x | x | x
COc1ccc2nc(NC(=O)C3COc4ccccc4O3)sc2c1 (configuration not stated) | 6.4 | n | 5.6 | 19 | n | n | 12 | 7.6 | 11 | n
C[C@@H]1CCCCO[C@@H](CN(C)S(C)(=O)=O)[C@H](C)CN([C@H](C)CO)C(=O)c2cc(NC(=O)Nc3ccccc3)ccc2O1 | x | x | x | x | x | n | x | x | x | x
C/C(=N\NC(=O)c1ccccn1)c1ccc(C(=O)O)s1 | n | n | 5.2 | 22 | n | x | n | n | 11 | n
CC(Cc1ccccc1)NC(=O)c1ccc([N+](=O)[O-])cc1 (configuration not stated) | 5.7 | x | 4.8 | 14 | n | x | 14 | 8.9 | 14 | n
COc1ccc2nc(NC(=O)c3ccoc3C)sc2c1 | 9.9 | n | 5.5 | 15 | n | n | 14 | 4.4 | 19 | n | LXR ag=n;hcDAF12 ag=5.9
